# Compound activity (PubChem)
# D1 potentiator = Potentiators of Human D1 Dopamine Receptor: qHTS | D(1A) dopamine receptor (Homo sapiens), P21728 | HEK293 TREx D1 cells, calcium flux, dopamine EC20 potentiation | potentiation, % at 10 µM | hit rate 0.036% among 360,000 | AID 504651, 2011; in the data active means potentiation above about 30%; further: 0% is about no effect
# D1 antagonist = Antagonist of Human D 1 Dopamine Receptor: qHTS. hit rate 3.2% among 360,000. AID 504652, 2011. HEK293 TREx D1 cells, calcium flux, dopamine EC80; active compounds read low. activity change, negative = inhibition, % at 10 µM; in the data active means activity change below about -30%; further: on the % scale 0 is the no-effect control and ±100 the full control effect
#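 Cells carrying a force-coupled, tetracycline-inducible human D1 receptor report calcium flux. Each well gets a 10 s baseline, compound with 180 s monitoring, then an EC80 dopamine stimulus with a second 180 s kinetic read.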
# LDHA inh = qHTS assay for inhibitors of human lactate dehydrogenase; L-lactate dehydrogenase A chain (Homo sapiens), P00338; activity change, % (values are at about 110 or 230 µM); AID 1347041, 2019; purified LDHA, NADH/diaphorase-resazurin fluorescence; active compounds read low; hit rate 0.15% among 480,000; in the data active means activity change below about -30%;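 further: plate controls were DMSO wells for no effect and wells without enzyme for full effect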
#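 LDH5 2 nM; NADH 0.06 mM, pyruvate 0.2 mM; 200 mM Tris pH 7.4, EDTA, Tween-20; 5 min RT. Detection: diaphorase 0.133 mg/mL + resazurin 37 µM, fluorescence ex540/em590 at 0 and 20 min; normalized to enzyme-free and DMSO wells.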
# D1 agonist = Allosteric Agonists of the Human D1 Dopamine Receptor: qHTS. activation, % at 2 µM. hit rate 1% among 360,000. AID 504660, 2011. HEK293 T-REx D1 cells, calcium flux, agonist mode; further: 0% is about no effect
#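 Agonism was scored from calcium flux recorded over 180 s (1 read/s) after pintool compound addition, following a 10-cycle baseline. Cells were inducible force-coupled HEK293 TREx D1, plated overnight at 30 C and loaded with no-wash calcium dye.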
# TRHR ag = qHTS for Small Molecule Agonists and Allosteric Enhancers of Human TRH Receptor: Primary Screen for Agonists; Thyrotropin-releasing hormone receptor (Homo sapiens), P34981; TRHR cells, calcium flux fluo-8, FDSS agonist mode; activation, % at 2 µM; hit rate 0.18% among 360,000; further: 0% is about no effect
# Target sequence (P34981 whole entry, looked up): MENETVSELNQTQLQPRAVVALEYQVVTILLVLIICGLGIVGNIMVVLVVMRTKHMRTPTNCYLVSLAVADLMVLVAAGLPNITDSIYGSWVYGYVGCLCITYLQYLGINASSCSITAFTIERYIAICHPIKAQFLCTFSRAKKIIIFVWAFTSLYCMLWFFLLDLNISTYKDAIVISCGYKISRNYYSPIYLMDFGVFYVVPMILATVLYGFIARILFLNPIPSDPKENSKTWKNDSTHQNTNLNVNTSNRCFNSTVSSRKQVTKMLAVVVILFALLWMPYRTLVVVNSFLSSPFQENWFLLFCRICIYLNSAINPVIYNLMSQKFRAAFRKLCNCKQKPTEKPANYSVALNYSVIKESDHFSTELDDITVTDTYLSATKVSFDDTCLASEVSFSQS
#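 Agonist-mode FDSS calcium read (Ex 480/Em 530, 1 s cycles) in 1536-well TRHR cells with fluo-8 dye, after 10-cycle baseline and 23 nL compound addition; TRH at EC20 (10 nM final) added afterwards for the enhancer phase.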
# TRHR enhancer = qHTS for Small Molecule Agonists and Allosteric Enhancers of Human TRH Receptor: Primary Screen for Enhancers; enhancement, % at 2 µM; TRHR cells, fluo-8 calcium fluorescence, EC20 TRH enhancement; hit rate 0.66% among 360,000; Thyrotropin-releasing hormone receptor (Homo sapiens), P34981; in the data active means enhancement above about 30%; further: 0% is about no effect
#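 TRHR-expressing cells loaded with fluo-8 calcium dye were read kinetically (ex 480/em 530) during compound addition, then stimulated with an EC20 of TRH (10 nM final). Enhancement of the Gq-mediated intracellular calcium response was scored.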
# Active calls of the source: *; x = not tested or not shown; ! = not active in a repeat. In the library only some 3.6% were active in any assay of this set; here they are far more common. Unless noted, no stated cut-off is given here; in the data, active means activation above about 30%; inactive means the rest.
SMILES,D1 potentiator,D1 antagonist,LDHA inh,D1 agonist,TRHR ag,TRHR enhancer
Cc1[nH]c2ccc(C(=O)NCC(=O)NC(C)C)cc2c1C,x,x,1,x,x,x
COc1ccc(C)cc1NC(=O)C(=O)NCC(c1cccnc1)N1CCN(c2ccccc2F)CC1 (stereo not drawn),-2,-34*,3,3,0,-3
O=C(COC(=O)c1cc(=O)[nH]c2ccccc12)Nc1ccccc1C(=O)Nc1ccccc1,x,x,-5,x,x,x
O=C(Cc1ccccc1)N1CCN(C(=O)c2ccco2)CC1,-5,9,-1,-1,1,2
Cc1cccc(NC(=O)CCN2CCCCC2)c1,-3,-5,-3,0,1,-4
CCS(=O)(=O)N1CCC(C(=O)NCCCN2CCN(c3ccccc3F)CC2)CC1,-13,-75*,-7,0,0,-2
O=C1/C(=C/C=C/c2ccccc2)Oc2c1ccc(O)c2CN1CCN(CCO)CC1,1,3,-4,17,13,0
Cc1cccc(C(=O)N2CCc3cc(CNS(=O)(=O)c4cccs4)ccc32)c1,-1,-32*,-8,8,-1,1
O=C(O)c1cc(NS(=O)(=O)c2cc(F)cc(F)c2)ccc1Cl,x,x,7,x,x,x
O=[N+]([O-])c1cccc(-c2ccc(C(=S)N3CCOCC3)o2)c1,-2,-35*,4,0,0,4
Cc1ccc2c(c1)c(=O)c(S(=O)(=O)c1ccc(C)c(C)c1)cn2CC(=O)Nc1ccccc1,-2,-47*,-4,1,2,10
Cc1cccc(C)c1NC(=O)CN(C)C(C)C(=O)NCC(=O)Nc1ccc(F)c(F)c1F (stereo not drawn),3,12,-10,-1,0,-6
Cc1ccc(C(=O)N2CC=C(c3c[nH]c4ccccc34)CC2)cc1,x,x,6,x,x,x
NS(=O)(=O)c1ccc(CCNC(=O)C2CCN(S(=O)(=O)c3c(Cl)cccc3Cl)CC2)cc1,-5,-2,-5,1,0,36*
CCc1noc(C)c1C(=O)N1CCN(S(=O)(=O)c2cc(C)ccc2C)CC1,11,-31*,-3,-1,0,-6
O=S(=O)(c1ccc(SCc2ccc(Cl)cc2)nc1)N1CCCC1,-5,-33*,2,11,1,-3
O=c1c2cc(NC(=S)NCCCN3CCC(Cc4ccccc4)CC3)ccc2nc2n1CCCCC2,-9,-41*,-1,46*,3,13
COc1cc(C2NC(=O)c3c(sc4c3CCN(C)C4)N2)ccc1OC(=O)c1ccccc1 (stereo not drawn),4,1,-1,38*,22,-6
Cc1ccccc1NCCC(=O)N(C)Cc1ccc(C(=O)NCC(F)(F)F)cc1,x,x,1,x,x,x
O=C(Nc1ccc2c(c1)OCCO2)C1CCN(S(=O)(=O)c2cccc3nsnc23)CC1,x,x,0,x,x,x
Cc1ccc(Cl)c(OC(=O)Cn2cnc3c2c(=O)n(C)c(=O)n3C)c1,3,-41*,0,14,-1,2
NCCCC[C@H]1NC(=O)[C@H](CCC(=O)O)NC(=O)c2cc([N+](=O)[O-])cc(I)c2OCC[C@@H](C(N)=O)NC1=O,-2,-11,-40*,-2,0,3
CC(C)CNC(=O)C(=O)O,x,x,4,x,x,x
O=C(Nc1cccc(-n2cnnn2)c1)c1ccncc1,1,14,-10,1,1,-1
Cc1ccc(S(=O)(=O)c2nnn(-c3cccc(F)c3)c2N)cc1,-1,-33*,-2,10,0,-3
O=C(c1cc(COc2ccc(F)cc2Cl)on1)N1CCN(C2CCCCC2)C(=O)C1,-2,-20,-7,24,-1,-5
